# Results as given in PubChem BioAssay (NCI).
# Compounds without any hit were thinned out: in the full panel of roughly 83,000, 20% have a hit.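 Growth was measured after 48 h exposure to one concentration of compound in 96-well plates. Values under 10 count as active.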 Calls of active or inactive are those of the source.
# Tested on: NCI-H522 lung
# Assay: NCI-60 one-dose screen, 48 h (100 = growth as untreated, 0 = no growth, -100 = all killed)
# Settings: 10 µM unless noted
# Procedure: Growth inhibition of the NCI-H522 human Non-Small Cell Lung tumor cell line is measured as a screen for anti-cancer activity. Cells are grown in 96 well plates and exposed to the test compound for 48 hours. Compounds are tested at a single concentration, which is 10^-5 M for most compounds. The reported endpoint is percent growth (GI% or GIPRCNT), where numbers from 0 - 100% represent growth inhibition, and numbers from -100% - 0 represent cell death. For example, a value of 40 represents 60% growth inhibition. A value of 0 means no net growth occurred over the course of the experiment. A value of -40 indicates 40% of cells at the beginning of the experiment died by the end of the experiment. A value of -100 means all cells are dead at the end of the experiment.
# NCI-60 Human Tumor Cell Lines Screen was performed using the standard one-dose NCI protocol, which is described in more detail at https://dtp.cancer.gov/discovery_development/nci-60/default.htm.
# Compounds with GIPRCNT values below 10 were considered active. Activity score was based on GIPRCNT using the following formula: […]
# Score is 0 for GIPRCNT values of 100 or above, 50 for GIPRCNT values of 0, and 100 for GIPRCNT values of -100.
row,SMILES,growth
1,Oc1c(Cl)cc(Cl)cc1CNc1nccnn1,105% (inactive)
2,C/C(Cc1ccc(Cl)cc1)=C(\c1ccc(OCCN2CCCCCC2)cc1)c1ccc(OC(=O)Cc2ccccc2)cc1,62.9% (inactive)
3,C(=N\Nc1nnn(Cc2ccccc2)n1)/c1ccccc1,29.2% (inactive)
4,COc1ccc2nc3cc(Cl)ccc3c(N3CCN(c4nccc(Nc5ccc(Cl)cc5)n4)CC3)c2c1,51.8% (inactive)
5,CN(C)c1ccc(/C=C(\C#N)c2nc3ccccc3s2)cc1,92.7% (inactive)
6,Cc1cc2cc3cc(C)c(N(C)C)cc3nc2cc1N(C)C,-11.7% (active)
7,CS(=O)(=O)c1ccc(-c2cnc3ccc(-c4cccc(S(C)(=O)=O)c4)nn23)cc1,58.4% (inactive)
8,CC(C)CC(CC1=CCC2CC1C2(C)C)C1=C(O)C(C)(C)C(=O)C(C)(C)C1=O (stereo not given),3.54% (active)
9,Nc1ccc(Nc2nccc(-c3ccc4ccccc4c3)n2)cc1,27.6% (inactive)
10,COc1cc(C2CC(=O)c3c(C)nn(-c4nc5ccccc5[nH]4)c3C2)cc(OC)c1OC (stereo not given),31.6% (inactive)
11,O=C(Nc1cccc2[nH]c(C(F)(F)F)nc12)c1ccc(Br)cc1F,-7.83% (active)
12,COc1ccc(/C=C2\CN(C(=O)CCN3CCC(=NO)CC3)C/C(=C\c3ccc(OC)cc3)C2=O)cc1,-29.7% (active)
13,CCN(CC)c1ccc(CNc2cc(C)nc3ccc(OC)cc23)cc1,24.6% (inactive)
14,CCN(CC)CCCNc1cc(OC)cc2nc3cc(Cl)ccc3nc12,-63.2% (active)
15,COc1ccc(S(=O)(=O)NCCCNc2nccc(-c3c(-c4cccc(N)c4)nc4sccn34)n2)cc1,101% (inactive)
16,COc1cc(C2CC(=O)Nc3c2c(C)nn3-c2nc3ccccc3[nH]2)cc(OC)c1OC (stereo not given),94% (inactive)
17,COc1cccc(-c2nc3sccn3c2-c2ccnc(NCCCNS(=O)(=O)c3ccc(Cl)cc3)c2)c1,55.5% (inactive)
18,C[C@@H]1CC[C@@H]2[C@@H]1[C@H](OC(=O)/C=C/c1ccccc1)[C@]1(C3CCCCC3)C[C@@H](OC(=O)CO)[C@@]2(C)O1,65.9% (inactive)
19,O=C(CN1CCOCC1)Nc1ccc(Cn2nnc3c2C(=O)c2nnn(Cc4ccc(NC(=O)CN5CCOCC5)cc4)c2C3=O)cc1,-43% (active)
20,NC(CC(=O)O)C(=O)OCc1ccccc1 (stereo not given),84.3% (inactive)

row,SMILES,growth
1,CN1CCN(Cc2ccc(NC(=O)c3cncc(C#Cc4c(N)ncc5ccc(C#N)cc45)c3)cc2C(F)(F)F)CC1,-53.7% (active)
2,S=c1[nH]nc(CSc2ncnc3c2c(-c2ccccc2)cn3-c2ccc(Cl)cc2)o1,89.5% (inactive)
3,CC1=C(C)C(=O)OC([C@](C)(O)[C@]2(O)CC[C@@]3(O)[C@@H]4C[C@H]5O[C@]56CC=CC(=O)[C@]6(C)[C@H]4CC[C@]23COC(=O)c2ccc(C)o2)C1 (stereo not given in full),-68.7% (active)
4,Cc1ccc(N)cc1F,88.8% (inactive)
5,O=C1/C(=C/c2ccc(F)cc2)CN(C(=O)CCN2CCC(=NO)CC2)C/C1=C\c1ccc(F)cc1,-72.6% (active)
6,O=C(/C=C\c1ccc2ccccc2n1)c1cc(Cl)ccc1O,94.8% (inactive)
7,CCOC(=O)C(Cc1cc(I)c(O)c(I)c1)NC(=O)c1ccccc1 (stereo not given),87.5% (inactive)
8,COc1cc(NC(N)=NCC(C)(C)COc2ccc(C(F)(F)F)cc2)cnc1C#N,57.6% (inactive)
9,COc1ccc(CCN2CC=Cn3c2nc2ccccc2c3=O)cc1,4.09% (active)
10,CC/C(=C(\c1ccc(O)cc1)c1ccc(OCCN(C)CCN(C)C(=O)CCCCC(=O)c2c(C)[nH]c(/C=C3\N=C(c4ccc[nH]4)C=C3OC)c2C)cc1)c1ccccc1,84.3% (inactive)
11,OC(c1cccc(C(F)(F)F)c1)c1cnccc1NC1CCCCCC1 (stereo not given),58.6% (inactive)
12,O=C1OC2C(I)C3CC2C1C3c1ccccc1 (stereo not given),110% (inactive)
13,COc1ccc2nc3cc(Cl)ccc3c(N3CCN(c4nccc(NCc5ccccc5)n4)CC3)c2c1,-0.14% (active)
14,Nc1ccc2c(c1)C(=O)NC2=O,99.3% (inactive)
15,COc1ccc(/C=C/C(=O)c2ccc(NC(=O)c3cc4cc5ccccc5nc4s3)cc2)cc1OC,95.9% (inactive)
16,CSc1ccc(N=C=C(c2ccccc2)c2ccccc2)cc1,71.8% (inactive)
17,CCN(CC)CC(C)Nc1ccc([N+](=O)[O-])c2sc3ccccc3c(=O)c12 (stereo not given),0.683% (active)
18,COc1ccc(C(=O)/C=C/c2c(Cl)c3c(c(OC)c2Cl)OCC(=O)N3)cc1,12.7% (inactive)
19,COc1cccc(NC(=O)c2sc3nc4c(cc3c2N)CN(Cc2ccccc2)CC4)c1,68% (inactive)
20,Clc1cccc(Nc2nc(Nc3cnc4ccccc4c3)c3[nH]cnc3n2)c1,61.9% (inactive)
